# Screening results deposited in PubChem by National Center for Advancing Translational Sciences (NCATS).
# Many of the other results were omitted from the sample, so hits are more common in it than they were.
# Sm TGR block: qHTS Assay for the Inhibitors of Schistosoma Mansoni Peroxiredoxins. purified TGR, DTNB reduction, TNB absorbance 405 nm. Potency, µM (doses to about 114 µM), without a hit: top-dose activity change, negative = inhibition, most hits filed as inhibitors. 3% of 360,000 active. AID 485364, 2010; further: potency means the concentration at half of the fitted maximal effect; on the % scale 0 is the no-effect control and ±100 the full control effect; nearly all actives have a fitted effect of over 60% in size
#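 Kinetic colorimetric format: TGR-catalysed, NADPH-driven DTNB reduction monitored via TNB absorbance. Enzyme dispensed at 20 nM; compound exposure 15 min at room temperature before reaction start.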
# LmPK inhibitor: qHTS Assay for Inhibitors of Leishmania Mexicana Pyruvate Kinase (LmPK). Q27686. purified LmPK, Kinase-Glo ATP luminescence, 1 h. Potency, µM (series often up to 57.5 µM), for the others: top-dose activity change, negative = inhibition, most hits filed as inhibitors. 0.37% of 290,000 active; further: potency means the concentration at half of the fitted maximal effect; on the % scale 0 is the no-effect control and ±100 the full control effect
# Target sequence (Q27686 whole entry, looked up): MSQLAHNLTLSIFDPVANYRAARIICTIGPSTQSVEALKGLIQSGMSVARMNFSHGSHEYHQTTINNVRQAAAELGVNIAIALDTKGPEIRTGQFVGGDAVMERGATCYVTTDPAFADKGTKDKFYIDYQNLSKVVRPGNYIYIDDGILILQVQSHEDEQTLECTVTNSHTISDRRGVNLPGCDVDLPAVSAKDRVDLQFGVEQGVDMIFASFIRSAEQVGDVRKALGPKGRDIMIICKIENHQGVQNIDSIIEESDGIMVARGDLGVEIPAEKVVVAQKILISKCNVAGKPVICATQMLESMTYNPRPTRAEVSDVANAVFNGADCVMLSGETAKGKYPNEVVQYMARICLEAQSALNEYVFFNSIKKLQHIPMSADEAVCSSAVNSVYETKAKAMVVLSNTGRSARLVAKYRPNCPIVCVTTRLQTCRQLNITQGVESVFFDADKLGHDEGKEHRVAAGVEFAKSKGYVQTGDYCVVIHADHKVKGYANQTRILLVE
#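 In 50 mM imidazole pH 7.2 with 7 mM MgCl2, LmPK (0.1 nM) turned over PEP (0.5 mM) and ADP (0.1 mM) for 1 h at room temperature. Luciferase read-out of ATP.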
# Shiga toxin inh: A qHTS for Small Molecule Inhibitors of Shiga Toxin | inhibition, % at 38.7 µM | Vero cells, Shiga toxin protein synthesis inhibition reporter | AID 2315, 2010 | 9.2% of 290,000 active; in the data active means inhibition mostly above about 28%, no sharp cut-off; inactive means mostly below about 43%; further: 0% is about no effect
# TbPYK inhibitor: qHTS of Trypanosoma Brucei Inhibitors; pyruvate kinase (Trypanosoma brucei), Q57TT1; TbPYK enzyme, Kinase-Glo Plus ATP luminescence, 45 min; Potency, µM (doses to about 76.8 µM), inactives show at the highest dose activity, negative = inhibition, actives largely listed as inhibitors; 0.12% of 410,000 active; further: potency means the concentration at half of the fitted maximal effect; on the % scale 0 is the no-effect control and ±100 the full control effect; nearly all actives have a fitted effect of over 50% in size
#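 Screened from lowest to highest concentration, compounds were pinned into TbPYK/substrate mixtures, and ADP (130 uM final) was added. Plates sat at room temperature for 45 min prior to Kinase-Glo Plus detection by luminescence.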
# CHX counter: Cycloheximide Counterscreen for Small Molecule Inhibitors of Shiga Toxin | cell reporter, cycloheximide protein synthesis inhibition counterscreen | max response, % | 12% of 300,000 active | AID 2314, 2010; in the data active means max response mostly above about 13%, no sharp cut-off; inactive means mostly below about 14%; further: read at 38.3 µM for the half of the compounds with a filed dose; 0% is about no effect
# Giardia FBPA inh: qHTS Assay for Inhibitors of Fructose-1,6-bisphosphate Aldolase from Giardia Lamblia | A8B2U2 | purified Giardia FBPA | Potency, µM (doses to about 59.6 µM), for the others: at the top dose activity, negative = inhibition, usual class: inhibitors | 0.71% of 290,000 active; further: potency means the concentration at half of the fitted maximal effect; on the % scale 0 is the no-effect control and ±100 the full control effect; nearly all actives have a fitted effect of over 55% in size
#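 Giardia FBPA (40 nM reagent) was preincubated 10 min at RT with compound (up to 57.5 uM final), then substrate plus GAPDH/TPI/NAD/arsenate coupling system with diaphorase/resazurin was added; resorufin fluorescence (525/598 nm) was read after 20 min.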
# * = called active by the depositor; ? = inconclusive; . = not tested or not shown; [ ] = another dose, or the depositor's remark. Unless noted, the call rests on the fitted dose curve; in most records, active means well fitted curve in the direction sought with a large enough effect; inconclusive means small, poorly fitted or top-dose-only effect, or another doubt; inactive means no such curve, though single readings can be large; an effect the other way counts as inactive or inconclusive.
SMILES,Sm TGR block,LmPK inhibitor,Shiga toxin inh,TbPYK inhibitor,CHX counter,Giardia FBPA inh
Cc1cccc(Cn2c(CN3CCCC(C)C3)nc3c2c(=O)n(C)c(=O)n3C)c1 (configuration not stated),5%,.,.,3%,.,.
CC1(C)c2ccccc2N2CCC(=O)NC21/C=C/c1ccco1 (configuration not stated),25µM*,-2%,1,-16%,1,-11%
C/C(=N\NC(=O)COc1ccc(C)cc1C(C)C)c1ccc(-n2ccnc2)cc1,-5%,2%,26,-5%,17*,11%
Cc1cccc(Cc2nnc(CCC(=O)N(C)CCc3ccccc3)o2)c1,6%,-2%,61*,1%,48*,16%
COc1ccccc1CCNC(=O)c1ccoc1C,-28%,-12%,32,3%,19*,-6%
CCN(C(=O)C1CCC(CNS(=O)(=O)c2cccc3nsnc23)CC1)c1cccc(C)c1 (configuration not stated),4%,.,.,-4%,.,.
OCc1nc2ccccc2n1CCCc1ccccc1,.,.,.,1%,.,.
O=C(Nc1ccccc1N1CCCCC1)c1cccc(Cl)c1,-5%,1%,2,3%,-3,-2%
COc1ccc(NC(=O)CCCSc2ccccc2)cc1,4%,7%,28,-8%,24*,16%
CC(=O)N1CCN(c2ccc(NC(=O)c3cc4ccccc4o3)cc2)CC1,3%,-6%,20,1%,22,-11%
CCOc1ccc(NC(=O)CSc2oc(-c3cccs3)nc2S(=O)(=O)c2ccc(C)cc2)cc1,0%,.,.,1%,.,.
C#CCOCCOCCOCCNc1nc(N2CCN(C(=O)[C@H]([C@@H](C)CC)n3cc(CCC(=O)O)nn3)CC2)nc(N2CCN(C(=O)[C@H](CCCCN)n3cc(CC(C)O)nn3)CC2)n1 (some centres not stated),.,.,.,-3%,.,.
Cc1ccc(NC(=O)C2OCCc3ccccc32)cc1C (configuration not stated),23%,5%,100*,5%,37*,1%
CN(C)S(=O)(=O)c1ccc(NC(=O)/C=C/c2ccccc2Cl)cc1,-8%,-1%,2,-20%,1,-8%
COc1ccc(NC(=O)Nc2cc(C)cc(C)c2)cn1,4%,8%,39,1%,15,-7%
CS(=O)(=O)N1N=C(c2ccc(Br)cc2)CC1c1ccc2c(c1)OCO2 (configuration not stated),9%,-15%,83*,-4%,45*,6%
O=C(COC(=O)C(Cc1ccccc1)NC(=O)c1ccc(Cl)cc1)c1ccc(Cl)cc1 (configuration not stated),-3%,4%,-7,-7%,9,1%
O=C(N/N=C/c1ccc2c(c1)OCO2)c1ccc(Cl)cc1Cl,0%,4%,18,-5%,15*,-4%
CC(=O)N1CCC2(CC1)CN(Cc1ccccc1)C2,.,.,.,-5%,.,0%
COc1ccc(OCCOCCN2CCN(C)CC2)cc1,-4%,-1%,-1,1%,-3,?
CCn1c(-c2cc(-c3ccc(C)c(C)c3)nc3ccccc23)n[nH]c1=S,18%,-3%,81*,.,26*,0%
CN(C)S(=O)(=O)c1cccc(NC(=O)COC(=O)c2ccc([N+](=O)[O-])o2)c1,32µM*,3%,-10,0%,-1,-26%
CN1CCN(c2ncc3nc(-c4ccccc4)c(=O)n(-c4ccccc4)c3n2)CC1,.,.,.,-1%,.,-6%
O=C(Cn1ncc2ccsc2c1=O)N1CCN(c2ccccc2)CC1,4%,.,.,-8%,.,.
CCN(CC(=O)NC1CCS(=O)(=O)C1)S(=O)(=O)c1ccc(Cl)c(C(F)(F)F)c1 (configuration not stated),-3%,.,.,-17%,.,.
SMILES,Sm TGR block,LmPK inhibitor,Shiga toxin inh,TbPYK inhibitor,CHX counter,Giardia FBPA inh
COc1cc(C(c2nnnn2C(C)(C)C)N2CCN(c3nc4ccccc4s3)CC2)ccc1O (configuration not stated),0.35µM*,-14%,30,?,9,-8%
O=C(CNc1ccccc1F)N/N=C/C1CC=CCC1 (configuration not stated),1%,0%,9,0%,-1,3%
C[C@@H]1O[C@@H](OC[C@@H]2O[C@H](Oc3c(-c4ccc(O)cc4)oc4cc(O)cc(O)c4c3=O)[C@@H](O)[C@H](O)[C@H]2O)[C@H](O)[C@H](O)[C@H]1O,.,.,.,0%,.,.
Cc1c(C(=O)N2CCC(C)CC2)c(S(=O)(=O)NCc2ccc(Br)cc2)c(C)n1C,6%,.,.,0%,.,.
COc1ccccc1S(=O)(=O)N(C)C[C@H]1OCc2cn(nn2)CCCC(=O)N([C@@H](C)CO)C[C@@H]1C,.,.,.,-3%,.,.
COc1ccc(NC(=O)CSc2ccc3nnc(-c4ccccn4)n3n2)cc1OC,5%,10%,-9,6%,-1,-6%
COc1ccc(C)cc1-n1nnnc1SCc1nc2ccccc2s1,-1%,-7%,129*,-7%,45*,-8%
COc1cc(/C=C(\C#N)C(=O)Nc2ccccc2F)ccc1OCCN1CCOCC1,0%,-10%,14,0%,25*,.
CCOC(=O)C1=NOC2C(=O)N(c3ccc(Cl)cc3Cl)C(=O)C12 (configuration not stated),3.5µM*,0%,-3,1%,-2,4%
COc1ccc(NC(=O)C2(C)Cc3c(-c4cccc(C(F)(F)F)c4)ccnc3O2)cn1 (configuration not stated),.,.,.,1%,.,.
Cc1ccccc1Oc1ccc2c(c1)[C@@H]1C[C@H](N(C)C(=O)c3cccnc3)[C@H]([C@H](C)O)C(=O)N1CC2,.,.,.,-15%,.,.
COc1ccc(N(Cc2cccs2)C(=O)Nc2cccc(Cl)c2)cc1,1%,.,.,-1%,.,.
CCCCCCCCNC(=O)/C(C#N)=C/c1ccc2c(c1)OCCO2,-13%,3%,15,2%,2,5%
Cc1cc(Cl)ccc1OCCCC(=O)NCCN1C(=O)S/C(=C\c2cccnc2)C1=O,1%,3%,40,-5%,31*,-21%
CCCC[C@@H]1CNC(=O)C(=O)N1CCCC,.,.,.,4%,.,.
CCS(=O)(=O)c1ncc(Cl)c(C(=O)Nc2ccc(S(=O)(=O)N3CCCC(C)C3)cc2)n1 (configuration not stated),0.35µM*,6%,-5,-2%,-3,-4%
CC(=O)OCC(=O)C1(O)CCC2C3CC(F)C4=CC(=O)CCC4(C)C3C(O)CC21C (configuration not stated),.,.,.,10%,.,.
O=C(c1ccc(-c2cc(Cl)ccc2Cl)o1)N1CCOCC1,0%[57.1 µM],-5%,38,-1%,16*,7%
C=CCN1C(=O)C(=O)N(Cc2nc3ccccc3s2)C1=O,-5%,0%,77*,-2%,34*,0%
Cc1ccc(NC(=O)c2cc3ccccn3n2)cc1F,9%,.,.,3%,.,.
Cc1ccc(NC(=O)CN2CCCCCC2)c(Br)c1,-21%,-1%,81*,8%,36*,1%
COc1cccc(/C=N/NC(=O)COc2cccc3cccnc23)c1O,-1%,-1%,32*,-5%,19,18%
Cc1ccc2nc(-c3ccc(N)cc3)sc2c1,-3%,?,11,-2%,30*,-9%
Cc1ccc(Cc2cnc(NC(=O)c3cccs3)s2)cc1,8%,2%,192*,-5%,46*,.
